PLK1 PBD block: qHTS for Inhibitors of PLK1-PDB (polo-like kinase 1 - polo-box domain): Primary Screen; hit rate 2.8% among 360,000; Potency, µM, for the others: max response, negative = inhibition, hits mostly inhibitors; Plk1 PBD binding of FITC phosphopeptide, fluorescence polarization; Serine/threonine-protein kinase PLK1 (Homo sapiens), P53350; note: series mostly up to about 57 µM; % is set by controls: 0 for no effect and ±100 for the full control effect; nearly all actives have a fitted effect of over 65% in size
L3MBTL1 inh: qHTS Assay for the Inhibitors of L3MBTL1; Lethal(3)malignant brain tumor-like protein 1 (Homo sapiens), Q9Y468; AlphaScreen L3MBTL1–H3K9me1 peptide binding; Potency, µM (series often up to 57.1 µM), for inactives: top-dose activity, negative = inhibition, hits mostly inhibitors; hit rate 0.66% among 230,000; note: % is set by controls: 0 for no effect and ±100 for the full control effect; nearly all actives have a fitted effect of over 60% in size
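L3MBTL1 (50 nM) pre-complexed 30 min with biotinylated H3(1-15)K9me1 peptide (75 nM), then compounds added for 30 min at room temperature; AlphaScreen streptavidin donor/nickel chelate acceptor beads (10 ug/mL final) read after 30 min dark incubation.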
VDR inhibitor: Inhibitors of the vitamin D receptor (VDR): qHTS | hit rate 0.93% among 400,000 | Vitamin D3 receptor (Homo sapiens), P11473 | VDR-SRC2-3 peptide fluorescence polarization, 2 h | Potency, µM, for inactives: max response, negative = inhibition, most hits filed as inhibitors; note: % is set by controls: 0 for no effect and ±100 for the full control effect
Target sequence (P11473 whole entry, looked up): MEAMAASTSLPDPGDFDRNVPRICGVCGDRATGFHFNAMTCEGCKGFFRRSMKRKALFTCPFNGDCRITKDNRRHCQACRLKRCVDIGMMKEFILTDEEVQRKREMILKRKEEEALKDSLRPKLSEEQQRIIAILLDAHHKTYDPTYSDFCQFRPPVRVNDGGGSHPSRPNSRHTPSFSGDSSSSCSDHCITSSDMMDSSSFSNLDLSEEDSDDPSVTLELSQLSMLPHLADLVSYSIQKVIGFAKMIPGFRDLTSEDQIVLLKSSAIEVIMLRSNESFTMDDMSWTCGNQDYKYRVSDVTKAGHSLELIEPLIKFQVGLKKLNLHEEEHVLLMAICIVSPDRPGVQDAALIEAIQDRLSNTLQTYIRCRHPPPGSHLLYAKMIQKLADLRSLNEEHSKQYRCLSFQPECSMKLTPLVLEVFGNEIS
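Fluorescence polarization assay measuring small-molecule disruption of VDR binding to the coregulator peptide SRC2-3. Compounds were pin-transferred (23 nl) into the reagent mix and incubated 2 h at room temperature before reading.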
JMJD2A Tudor: qHTS Assay for Inhibitors of JMJD2A-Tudor Domain; Lysine-specific demethylase 4A (Homo sapiens), O75164; AlphaScreen JMJD2A-Tudor / H3K4me3 peptide binding; Potency, µM (highest dose often 114 µM), for inactives: at the highest dose activity change, negative = inhibition, actives largely listed as inhibitors; hit rate 4.4% among 390,000; AID 504339, 2011; note: % is set by controls: 0 for no effect and ±100 for the full control effect; nearly all actives have a fitted effect of over 50% in size
HP1b chromo inh: HTS for Inhibitors of HP1-beta Chromodomain Interactions with Methylated Histone Tails; Chromobox protein homolog 1 (Homo sapiens), P83916; AlphaScreen HP1-beta / biotin-H3K9me3 peptide binding; Potency, µM (series often up to 114 µM), inactives show top-dose activity change, negative = inhibition, usual class: inhibitors; hit rate 0.56% among 390,000; note: nearly all actives have a fitted effect of over 70% in size
Target sequence (P83916 whole entry, looked up): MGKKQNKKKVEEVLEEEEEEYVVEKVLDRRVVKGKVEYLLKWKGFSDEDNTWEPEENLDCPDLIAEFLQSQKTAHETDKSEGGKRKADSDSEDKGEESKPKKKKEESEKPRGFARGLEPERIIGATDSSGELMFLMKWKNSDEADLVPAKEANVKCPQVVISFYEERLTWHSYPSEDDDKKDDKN
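HP1-beta protein (50 nM final) preincubated 30 min at room temperature with biotinylated H3(1-18)K9me3 peptide (50 nM) in PBS pH 7.4, 0.01% Tween-20, then compound added for 30 min. AlphaScreen streptavidin donor/nickel chelate acceptor beads (10 ug/mL final), 30 min dark, luminescence read.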
BAZ2B block: qHTS Assay for Inhibitors of BAZ2B. Bromodomain adjacent to zinc finger domain protein 2B (Homo sapiens), Q9UIF8. Potency, µM (highest dose often 114 µM), for inactives: at the highest dose activity change, negative = inhibition, actives largely listed as inhibitors. hit rate 4.4% among 360,000. AlphaScreen BAZ2B-H3K14Ac peptide displacement; note: % is set by controls: 0 for no effect and ±100 for the full control effect; nearly all actives have a fitted effect of over 60% in size
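Complex of BAZ2B and biotin-H3K14Ac (50 nM apiece) forms over 30 min at RT, then faces library compounds up to 110 uM for another 30 min; AlphaScreen beads added, 20 min dark incubation, luminescence read.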
An asterisk follows results filed as active; ? = inconclusive; . = no result shown; ! = a repeat was not active; [ ] = remark or other dose. The list is not random: actives were taken first. Their share in the collection is about 6.9%. Calls come from the whole dose curve; as a rule, active = well fitted curve in the direction sought with a large enough effect; inconclusive = small, poorly fitted or top-dose-only effect, or another doubt; inactive = no such curve, though single readings can be large; an effect the other way counts as inactive or inconclusive. Potency is the fitted concentration of half-maximal effect.

SMILES | PLK1 PBD block | L3MBTL1 inh | VDR inhibitor | JMJD2A Tudor | HP1b chromo inh | BAZ2B block
COc1ccccc1NC(=O)C1=C(C)Nc2nc(SCc3ccccc3Cl)nn2C1c1cccnc1 (stereo unspecified) | . | . | -13% | -3% | 45% | -9%
COC(=O)[C@H](Cc1ccccc1)NC(=O)c1cc(COc2c(F)cccc2F)on1 | 30µM* | . | -29% | -24% | 23% | 10%
CC(C)C(C)(C#N)NC(=O)CSc1nnc(-c2ccncc2)n1Cc1ccccc1 (stereo unspecified) | 21µM* | 3% | ? | 71µM* | ? | 6%
COC1OC(CO)C(OC2OC(C(=O)O)C(OC3OC(COS(=O)(=O)O)C(OC4OC(C(=O)O)C(OC5OC(CO)C(OC6OC(C(=O)O)C(OC7OC(COS(=O)(=O)O)C(OC8OC(C(=O)O)=C[C@H](O)C8OS(=O)(=O)O)C(O)C7NC(C)=O)[C@@H](O)C6O)C(O)C5NC(C)=O)[C@@H](O)C4O)C(O)C3NC(C)=O)[C@@H](O)C2O)C(O)C1NC(C)=O (stereo partly specified) | . | . | -3% | . | . | .
CC1CCCCN1C(=O)CSc1n[nH]c(-c2ccccc2)n1 (stereo unspecified) | . | . | 16% | 0% | 30%[57 µM] | 5%
CC(=O)Nc1ccc(S(=O)(=O)Nc2ccc(C)c(C)c2)cc1 | . | . | . | -5% | . | .
COc1ccccc1N1C(=O)c2ccccc2C1=O | . | . | . | -31% | . | .
COc1cccc(N=Nc2c(=O)[nH]n3c(=O)c4c([nH]c23)CCC4)c1 | 30µM* | ? | -13% | 50µM* | ? | 45µM*
O=c1c(O[C@@H]2O[C@H](CO)[C@@H](O)[C@H](O)[C@H]2O)c(-c2ccc(O)c(O)c2)oc2cc(O)cc(O)c12 | . | . | . | . | . | -28%
CC(C)(C)c1ccccc1OCCCCCn1ccnc1 | ? | -23%[11.4 µM] | 7% | 2.8µM* | ? | 18µM*
COc1ccc(CN2CCCCCC2)cc1 | -3% | 9% | -6% | 1µM* | 24% | -1%
CC(Oc1ccc(O)cc1)(P(=O)(O)O)P(=O)(O)O | . | . | -1% | . | . | .
Cc1ccc(-n2c(O)c(C=Nc3ccccc3-c3n[nH]c(=S)[nH]c3=O)c3ccccc3c2=O)cc1C | 30µM* | -14% | -1% | 50µM* | -36% | 45µM*
COc1ccc(C)cc1NC(=O)C(NC(=O)c1cc(OC)c(OC)c(OC)c1)C(C)C (stereo unspecified) | 30µM* | 4% | ? | 40µM* | ? | .
Cc1ccccc1NN=Nc1nc2c([nH]1)c(=O)n(C)c(=O)n2C | ? | -1% | -18% | ? | ? | -30%
CCCNS(=O)(=O)c1ccc(CCC(=O)N2CCCCC2)cc1 | 24µM* | -3% | ? | 20µM* | ? | -1%
Cc1ccc(C)c(N2CCN(S(=O)(=O)c3ccc4c(c3)C(C)(C)C(=O)N4C)CC2)c1 | -13% | -5% | -17% | -23% | 35% | ?
Cc1ccc2c(c1)c1c(c(=O)n(-c3cccc(Cl)c3)c(=O)n1CC(=O)N1CCCC1)n2C | . | . | 8% | -16% | 12% | -5%
COc1ccccc1NC(=O)N1CCCC1 | 1% | -11% | -6% | -6% | 24% | 3%
CC(C)(C)OC(=O)N1CCC(c2c(C(=O)NC3CCCCC3)cnn2-c2cccc(Cl)c2)CC1 | . | . | 7% | -32% | -7% | 5%[57.1 µM]
CC1CN(CCOc2ccc(F)cc2)CC(C)O1 (stereo unspecified) | 1% | 1% | 3% | 20µM* | ? | 50µM*
O=C(N/N=C/c1cc([N+](=O)[O-])ccc1Cl)c1cc(-c2ccccc2)nc2ccccc12 | 4% | . | 10% | 0% | 50% | -1%
CCOc1ccc2c(c1)-c1c(ssc1=S)C(C)(C)N2C | ? | . | -18% | 11µM* | 2µM* | 10µM*
CCN(CC)C(=O)CSc1nnc(-c2ccccc2)n1-c1ccccc1 | -6% | 5% | 3% | 50µM* | 60% | 5%
O=C(Nc1ncccc1O)c1ccc(NS(=O)(=O)c2ccc3[nH]c(=O)[nH]c3c2)cc1 | -8% | -9% | 1% | -22% | -4% | 79µM*
SMILES | PLK1 PBD block | L3MBTL1 inh | VDR inhibitor | JMJD2A Tudor | HP1b chromo inh | BAZ2B block
CCOc1ccccc1CN1CCc2nc(N3CCN(C)CC3)ncc2C1 | . | . | 8% | -22% | 55% | 79µM*
Cc1cccc(-c2nc(SCC(=O)Nc3cccc(C(F)(F)F)c3)n3[nH]c(=O)cc3n2)c1 | . | . | 8% | 50µM* | ? | 50µM*
COc1cc(C(=O)NS(=O)(=O)c2ccccc2C)ccc1Cc1cn(C)c2ccc(NC(=O)OC3CCCC3)cc12 | . | . | 50µM* | . | . | 50µM*
C(=N\N1CCN(c2ccccn2)CC1)/c1cccc2ccccc12 | 3% | -28% | 7% | 40µM* | ? | 35µM*
COc1ccc2cc1Oc1cc3c(cc1OC)CC[N+](C)(C)C3Cc1ccc(cc1)Oc1c(OC)c(OC)cc3c1C(C2)[N+](C)(C)CC3 (stereo unspecified) | . | . | -1% | . | . | .
Cn1ccc(C(=O)NC(=S)N2CCSCC2)n1 | -20% | 1% | -12% | 50µM* | ? | -19%
c1csc(-c2nnc(N3CCCCCC3)c3ccccc23)c1 | -4% | -2% | -3% | 1.3µM* | ? | ?
CCOC(=O)C1(Cc2cccc(F)c2)CCN(C2CCOCC2)CC1 | -9% | -5% | -6% | -13% | 29% | 0%
Cc1ccc(S(=O)(=O)NNC(=O)c2cccs2)c(C)c1 | 2% | 5% | 3% | -3% | 16% | 9%
O=C(NCCc1ccccc1)c1ccc(Cn2c(SCc3ccccc3F)nc3cccnc32)cc1 | . | . | 0% | -26% | 49% | 10%
CN(C)N=Nc1ccc(-c2cn(Cc3ccccc3)cn2)cc1 | -17% | -1% | ? | ? | -18% | 45µM*
Cc1ccc(-c2nn(C)c(=O)c3ccccc23)cc1CNC(=O)CSc1nc2ccccc2o1 | 27µM*! | 2% | -3% | -15%[11.4 µM] | -19% | -6%
COc1ccc(NC(=O)c2c(NCc3ccc(OC)c(OC)c3OC)sc3c2CCC3)c(OC)c1 | . | . | -7% | ? | -15% | -30%
COC(=O)c1sccc1NC(=O)Nc1cccc(F)c1 | -5% | 4% | 0% | 6% | 41% | 2%
c1coc(C2=Nc3cccc4cccc(c34)N2)c1 | ? | -12% | 4% | -29% | ? | ?
COc1ccc(-c2nc(C#N)c(N3CCCCC3)o2)cc1 | -7% | . | -29% | ? | 56µM* | 28µM*
O=C1CN(S(=O)(=O)c2cccc(C(=O)O)c2)c2ccccc2N1 | -18% | . | -13% | -7% | 7% | 5%
Cn1cc(/C=N/NC(=O)c2cc3cc(Br)ccc3o2)c2ccccc21 | 5% | . | -26% | -9% | 36% | 3%
